NLRP3 yeast inh = blocks the NALP3 inflammasome reconstituted in yeast | Yeast reconstituted NLRP3/ASC/caspase-1, beta-gal luminescence, 24 h | inhibition, % at 10 µM | 0.39% of 330,000 active | AID 2825;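 active = inhibition of 50% or more; inactive = inhibition below 50%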
NALP1 yeast inh = blocks the NALP1 inflammasome reconstituted in yeast; S. cerevisiae NALP1/ASC/caspase-1 growth, X-gal OD620, 72 h; inhibition, % at 10 µM; 0.61% of 280,000 active; in the data active = inhibition mostly above about 24%, no sharp cut-off; inactive = mostly below about 32%
Bfl-1 A1 inh = inhibitors of the anti-apoptotic protein A1, read as caspase activation; MEF A1-2A-BIM cells, Caspase-Glo 3/7 luminescence, 3 h; percent of clofoctol response, vehicle zero; caspase activation, % (concentration not given with the values); 0.066% of 330,000 active; AID 2462;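 active = over half of replicate activation scores above 10%, or exactly half above 10 with the replicate mean above 10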
Mot1-301 SUMO = blocks SUMOylation pathway, rescuing yeast Mot1-301 growth. 1% of 320,000 active. S. cerevisiae Mot1-301 growth rescue, ATP luminescence, 38.5C; percent above DMSO median, 100 means doubled. AID 2716. growth rescue, % at 18.8 µM;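 active = every valid replicate shows activation above 250% relative to neutral control wells; inactive = the rest, any valid replicate at or below 250%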
CHT PAM = human CHT allosteric activation; Q9GZV3; CHT-expressing cells, membrane potential dye, choline EC20; hits give high values; LV-AA mutant CHT in HEK293 cells; B-score at 10 µM; 0.49% of 310,000 active; AID 488977;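 active = initial fluorescence not abnormally high and integrated response B-score, plate-corrected, over 3 SD above library mean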
Target sequence (Q9GZV3 whole entry, looked up): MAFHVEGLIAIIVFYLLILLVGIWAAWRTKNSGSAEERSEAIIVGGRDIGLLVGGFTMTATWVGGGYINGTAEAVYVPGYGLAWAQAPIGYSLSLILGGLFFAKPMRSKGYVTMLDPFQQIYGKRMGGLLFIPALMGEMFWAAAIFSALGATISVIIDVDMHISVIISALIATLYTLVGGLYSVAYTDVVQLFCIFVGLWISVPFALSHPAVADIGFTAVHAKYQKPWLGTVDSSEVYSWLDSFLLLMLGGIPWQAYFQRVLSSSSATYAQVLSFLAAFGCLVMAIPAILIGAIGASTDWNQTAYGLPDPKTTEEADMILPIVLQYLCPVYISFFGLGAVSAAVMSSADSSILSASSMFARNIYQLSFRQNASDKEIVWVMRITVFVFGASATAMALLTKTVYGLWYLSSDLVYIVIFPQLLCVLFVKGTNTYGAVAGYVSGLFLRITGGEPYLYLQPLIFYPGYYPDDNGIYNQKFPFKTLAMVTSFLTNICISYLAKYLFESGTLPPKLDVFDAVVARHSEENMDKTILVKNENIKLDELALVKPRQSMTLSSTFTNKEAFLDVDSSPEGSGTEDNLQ
CHT block = inhibitors of human choline transporter CHT. CHT-expressing cells, membrane potential dye, choline response; hits give low values. B-score at 10 µM. 0.86% of 310,000 active;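 active = B-score over 3 SD under the library average, and starting fluorescence ratio not unusually high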;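 note: choline stimulus applied at its EC90 after an EC20 pre-addition; B-score computed on integrated fluorescence ratio after choline addition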
CHT block conf = confirmation of human choline transporter CHT inhibitors; shares compounds with CHT block; CHT-expressing cells, choline membrane potential dye; LV-to-AA substituted CHT, HEK293 cells; CHT activity remaining % of control (hits give low values), % at 10 µM; 70% of 2,400 active; AID 493221;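 active = choline transporter activity left, mean of duplicates at 10 µM, below buffer-only control mean minus 3 SD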;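 note: depolarization triggered by choline at its EC90 following an EC20 pre-addition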
HEK293 MPD ctr = counter-screen for CHT inhibitors: effect in parental HEK293 cells; shares compounds with CHT block; membrane potential dye, choline response; active = decrease or increase beyond buffer ±3SD; membrane potential ratio readout (active if shifted either direction beyond buffer ±3SD; no single direction) at 10 µM; 4% of 2,400 active;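 note: parental cells lack the transporter so any hit is non-specific; ratio is peak minus trough fluorescence over baseline after EC90 choline challenge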
Numbers stand for hits; . = inactive; / = no result given. Only some compounds are listed: those with a hit (about 3% of all), similar ones and a draw of the others.

SMILES	NLRP3 yeast inh	NALP1 yeast inh	Bfl-1 A1 inh	Mot1-301 SUMO	CHT PAM	CHT block	CHT block conf	HEK293 MPD ctr
Cc1ccc(NC(=O)N[C@@H](CC(C)C)C(=O)O)c(C)c1	.	.	.	.	.	.	/	/
Cc1ccc(C(=O)N2CCN(S(=O)(=O)N3CCCCC3)CC2)cc1	.	.	.	.	.	.	/	/
O=C(Nc1ccc(Cl)c(Cl)c1)c1ccncc1	.	.	.	.	.	.	/	/
CCCCn1c(SCC(=O)N2CCN(c3ccccc3)CC2)nc2ccsc2c1=O	.	.	.	.	.	-5.73	.	.
CC[n+]1c(/C=C(\C)Nc2ccccc2)sc2ccccc21	/	.	.	.	.	.	/	/
Cc1cc(CN(C)C(=O)c2cc(COc3ccc(F)cc3Cl)on2)n[nH]1	.	.	.	.	.	-6.04	54.6%	.
CC1=C(C(=O)OCC(Cl)(Cl)Cl)N2C(=O)C(NC(=O)Cc3ccccc3)C2SC1 (configuration not stated)	.	.	.	.	.	-12	.	.
Cc1ccccc1C(=O)N=c1ccn(-c2nc3ccccc3nc2NS(=O)(=O)c2ccc(F)cc2)cc1	.	.	.	.	.	-5.9	.	.
O=C(Oc1ccccc1C(=O)N1CCOCC1)c1ccc(F)cc1	.	.	.	.	.	-8.19	.	.
O=c1c2ccccc2[nH]c(=S)n1CCN1CCCCC1	.	.	.	.	.	-12	40%	.
COc1ccc(C(O)C(CN2CCOCC2)c2ccccc2)cc1F (configuration not stated)	.	.	.	.	.	.	/	/
CCOC(=O)N1CCN(C(=O)CCCn2c(=S)[nH]c3ccsc3c2=O)CC1	.	.	.	.	.	-12	6.4%	.
O=c1cc(-c2ccc(O)cc2)oc2c1ccc1ccccc12	.	/	.	.	/	/	/	/
CN(C)S(=O)(=O)N1CCC(Oc2ccc(C(=O)NCC(C)(C)CO)cc2)CC1	.	.	.	.	.	.	/	/
Fc1ccc(CNc2ccc(N3CCN(Cc4ccccc4)CC3)cc2)cc1	.	.	.	.	.	.	.	.
Cc1cc(C)c2[nH]c(=O)c(C(c3nnnn3CC3CCCO3)N3CCC(C)CC3)cc2c1 (configuration not stated)	.	.	.	.	.	.	/	/
CC(=O)c1cccc(NC(=O)c2cccc3ccccc23)c1	.	.	.	.	.	.	/	/
O=S(=O)(c1ccc(Br)cc1)N1CCn2c(nc3ccccc32)C1	.	.	.	.	.	.	/	/
S=C(NCC1CCCO1)Nc1cc(Cl)c(Cl)cc1Cl (configuration not stated)	.	.	.	.	.	-9.9	41%	.
COc1ccccc1C(=O)Nc1onc(C)c1C#N	.	.	.	.	.	-6.36	.	.
NS(=O)(=O)c1ccc(CCNCc2cc(Cl)ccc2OCc2ccccc2)cc1	.	.	.	.	.	-6.5	50%	.
Cc1ccc(C(C)C)c(OCC(=O)NN2C(=O)c3ccccc3C2=O)c1	.	.	.	.	.	.	/	/
COc1ccc(Cl)cc1N1C(=NC(=O)C2CCCO2)SC2CS(=O)(=O)CC21 (configuration not stated)	.	.	.	.	.	.	/	/
O=C(NCCO)C(=O)NCC1OCCCN1S(=O)(=O)c1cc(F)ccc1F (configuration not stated)	.	.	.	.	.	.	/	/
COc1ccccc1NC(=O)C1CCCN(c2nc(C)cc(C)n2)C1 (configuration not stated)	.	.	.	.	.	-5.7	.	.
SMILES	NLRP3 yeast inh	NALP1 yeast inh	Bfl-1 A1 inh	Mot1-301 SUMO	CHT PAM	CHT block	CHT block conf	HEK293 MPD ctr
Cc1csc(NC(=O)CSc2nnc(-c3ccoc3C)n2Cc2ccco2)n1	.	.	.	.	.	-5.3	.	.
O=[N+]([O-])c1cc(Cc2ccccc2)cc(C=Nc2ccc(N3CCOCC3)cc2)c1O	/	.	.	.	.	-5.9	66%	.
COc1cc(/C=C(\C#N)c2nc3ccccc3[nH]2)ccc1OC(=O)c1ccco1	.	.	.	.	.	.	/	/
CCOc1c(Cl)cc(/C=C/C(=O)N(CC)CC(=O)NCc2cccs2)cc1OC	.	/	.	.	.	-7.6	.	.
COc1cc(NC(=S)NCCCN2CCOCC2)c(OC)cc1NC(=O)c1ccco1	.	.	.	.	.	.	/	/
COc1ccc(OC)c(NC(=O)Cc2coc3ccc(C)cc23)c1	.	.	.	.	.	.	/	/
O=S(=O)(c1ccccc1F)N1CCN(CCc2ccccc2)CC1	.	.	.	.	.	-6.8	48%	.
S=c1nc(-c2cc(Cl)cc(Cl)c2)[nH][nH]1	.	.	.	.	.	-5.8	32%	.
CC(=O)Nc1cccc(C(=O)OCC(=O)N2CCC(c3ccccc3)=N2)c1	.	/	.	.	.	.	/	/
NC(=O)c1ccc(C2SCC(=O)N2Cc2ccccc2)cc1 (configuration not stated)	.	.	.	.	.	-6.3	.	.
COc1ccc(C)cc1S(=O)(=O)n1c([N+](=O)[O-])cnc1C	.	.	.	.	.	.	/	/
CC(=O)c1ccc(N2CCN(C(=O)CCCn3c(=O)[nH]c4ccccc4c3=O)CC2)cc1	.	.	.	.	.	.	/	/
CCc1ccc(N=c2c([N+](=O)[O-])nn(-c3ccc4c(c3)OCCO4)n2O)cc1	.	.	.	.	.	-6.3	69%	.
CCOC(=O)N1CCN(C(=O)CCCn2c(=S)[nH]c3ccc(Br)cc3c2=O)CC1	.	.	.	.	.	-5.3	55%	.
COc1ccc(OC)c(NC(=O)CCN2C(=O)c3ccccc3C2=O)c1	.	.	.	.	.	.	/	/
O=C(CSc1n[nH]c(-c2ccc(Br)cc2)n1)N1CCOCC1	.	/	.	.	/	/	/	/
CSCCC(NS(=O)(=O)c1ccccc1F)C(=O)Nc1ccncc1 (configuration not stated)	.	/	.	.	/	/	/	/
c1ccc(-c2csc(NC3=NCCCCC3)n2)cc1	.	/	.	.	.	-7.1	.	.
Cc1cccc(N2CCN(C(=O)C3CCN(c4ncnc5c4nc4n5CCCCC4)CC3)CC2C)c1 (configuration not stated)	.	.	.	.	.	-5	43%	.
